# About 79,000 compounds went through this panel and 15% of them were active in at least one assay; those are over-represented in the sample as a whole. A number with no mark means an inactive call. Activity calls are given as the source filed them. Rule as the data show it: active = growth inhibition above about 70%; inactive = the rest.
# Assays:
# [1] = NCI Yeast Anticancer Drug Screen. Data for the rad50 strain (AID 155);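 also: 0% = growth of vehicle-only cultures of the same strain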; details: S. cerevisiae rad50 strain growth inhibition, hits give high values
# In short: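 DNA repair mutant yeast, compound exposure, growth read-out; inhibition is taken relative to vehicle.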
# [2] = NCI Yeast Anticancer Drug Screen. Data for the mec2-1 strain (AID 157); details: S. cerevisiae mec2-1 strain, hits give high values
# In short: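 Cells of the genetically defined mec2-1 yeast strain are incubated with test compound. Inhibition of growth is calculated against vehicle-treated controls.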
# [3] = NCI Yeast Anticancer Drug Screen. Data for the sgs1 mgt1 strain (AID 161);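 also: 0% = growth of cultures given vehicle only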; details: S. cerevisiae sgs1 mgt1 strain, hits give high values
# In short: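 Read-out: growth inhibition vs vehicle controls. Cells: mutant yeast strain deficient in DNA damage repair.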
# [4] = NCI Yeast Anticancer Drug Screen. Data for the cln2 rad14 strain (AID 165);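 also: 0% = growth equal to vehicle treated cultures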; details: S. cerevisiae cln2 rad14 strain, hits give high values
# In short: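 The screen exposed genetically defined yeast (cln2 rad14) to test compounds and scored growth inhibition relative to vehicle-treated controls.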
# [5] = NCI Yeast Anticancer Drug Screen. Data for the bub3 strain (AID 167); details: S. cerevisiae bub3 mutant strain, hits give high values
# In short: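 In this screen, a yeast mutant lacking normal mitotic checkpoint function is challenged with compound. Relative growth versus vehicle gives the inhibition value.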
# [6] = NCI Yeast Anticancer Drug Screen. Data for the mlh1 rad18 strain (AID 175); details: S. cerevisiae mlh1 rad18 strain growth inhibition, hits give high values
# In short: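 Compound-treated yeast growth, normalised to vehicle controls. Strain bears defined DNA repair mutations.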
# [7] = at 5.0 µM (retest, dose inferred, filed as 0.5)
# [8] = at 50.0 µM (retest, dose inferred, filed as 5.0)
Structure (SMILES),"growth inhibition [1, 7]","growth inhibition [1, 8]",growth inhibition ([1]; at 50.0 µM),"growth inhibition [2, 7]","growth inhibition [2, 8]",growth inhibition ([2]; at 50.0 µM),"growth inhibition [3, 7]","growth inhibition [3, 8]",growth inhibition ([3]; at 50.0 µM),"growth inhibition [4, 7]","growth inhibition [4, 8]",growth inhibition ([4]; at 50.0 µM),"growth inhibition [5, 7]","growth inhibition [5, 8]",growth inhibition ([5]; at 50.0 µM),"growth inhibition [6, 7]","growth inhibition [6, 8]",growth inhibition ([6]; at 50.0 µM)
C=c1c2ccccc2oc2nc3[nH]c(N)c(C#N)c(N)c3c(=N)c12,16%,82% (active),74% (active),1%,70% (active),75% (active),11%,79% (active),73.8% (active),17%,74% (active),48.5%,18%,79% (active),81.7% (active),7%,75% (active),69.2%
CN(C)c1ccc(/C=C/c2ccnc3ccccc23)cc1,-6%,95% (active),78.1% (active),0%,97% (active),84.5% (active),-1%,97% (active),92.3% (active),-10%,35%,-15.1%,-1%,97% (active),91.5% (active),19%,93% (active),89.1% (active)
Cc1cc(N/N=C/c2ccccn2)nc2ccccc12,20%,94% (active),88.7% (active),7%,95% (active),92.3% (active),21%,95% (active),89.8% (active),22%,93% (active),83.9% (active),8%,98% (active),85.7% (active),11%,95% (active),90% (active)
CC1C(c2ccccc2)OCCN1C(=S)Nc1ccc(S(=O)(=O)N2CCCCC2)cc1 (configuration not stated),46%,86% (active),85.4% (active),46%,84% (active),89.2% (active),65%,97% (active),91.5% (active),62%,96% (active),89.7% (active),73% (active),96% (active),90.1% (active),43%,88% (active),86.4% (active)
COc1ccc(Nc2nc3ccc(C(F)(F)F)cc3nc2C(=O)O)cc1,10%,51%,30.6%,13%,46%,42.9%,21%,22%,40.6%,31%,37%,68.3%,7%,12%,60.5%,9%,48%,54.5%
COC(=O)[C@]1(C)CCC[C@@]2(C)[C@@H]3C[C@@H]4[C@H]5C[C@@]3(CC[C@@H]21)C[C@@]45C,31%,99% (active),92.2% (active),28%,99% (active),93.5% (active),34%,99% (active),93.7% (active),31%,99% (active),92.3% (active),32%,100% (active),92.2% (active),37%,99% (active),86.8% (active)
CCCCCCCCCCCCCCCCCC[S+](C)CC (configuration not stated),97% (active),94% (active),90.2% (active),99% (active),98% (active),92.9% (active),99% (active),99% (active),92.9% (active),98% (active),98% (active),91.6% (active),99% (active),98% (active),91.5% (active),98% (active),97% (active),90.3% (active)
N=C1C(=N)c2ccccc2-c2ccccc21,9%,99% (active),88.8% (active),25%,100% (active),91.2% (active),17%,38%,91.9% (active),18%,87% (active),91.7% (active),11%,99% (active),89.6% (active),19%,99% (active),89.2% (active)
O=C1C(=O)c2cccnc2-c2ncccc21,93% (active),98% (active),90.8% (active),95% (active),98% (active),93.6% (active),95% (active),99% (active),93.2% (active),73% (active),96% (active),91% (active),96% (active),98% (active),92.2% (active),94% (active),98% (active),91.5% (active)
Nc1nc(-c2ccccc2)nc(N)c1N=O,50%,99% (active),87.4% (active),63%,98% (active),89.5% (active),50%,99% (active),91.5% (active),52%,100% (active),77% (active),82% (active),97% (active),89.2% (active),49%,67%,88.5% (active)
Cc1c2c(c(C)c3c[n+](C)ccc13)Oc1ccccc1O2,18%,24%,25.4%,12%,19%,61.6%,11%,21%,80.5% (active),17%,20%,62.1%,28%,31%,85.6% (active),24%,15%,-20.6%
Clc1ccc(Cc2nc3ccccc3s2)cc1,-5%,99% (active),99.2% (active),33%,99% (active),99.5% (active),47%,99% (active),99.5% (active),16%,99% (active),97.3% (active),38%,99% (active),99% (active),29%,99% (active),99.3% (active)
CCCc1cc(=O)oc2c3c(c4c(c12)OC(C)(C)CC4)OC(C)[C@H](C)[C@@H]3O (some centres not stated),36%,90% (active),83.7% (active),36%,92% (active),85.6% (active),28%,90% (active),80.2% (active),27%,93% (active),85.2% (active),12%,90% (active),80.1% (active),31%,94% (active),77% (active)
N=C(N)Sc1cccc[n+]1[O-],99% (active),99% (active),98.8% (active),99% (active),99% (active),98.9% (active),100% (active),99% (active),98.2% (active),98% (active),98% (active),97.4% (active),100% (active),99% (active),99% (active),99% (active),99% (active),98.2% (active)
Nc1nc(N)c2cc(Sc3cccc(C(F)(F)F)c3)ccc2n1,21%,77% (active),68.5%,18%,75% (active),53%,15%,97% (active),79.1% (active),22%,26%,87.7% (active),17%,74% (active),23.9%,22%,93% (active),88.8% (active)
CC(C)(C)CC(C)(C)c1ccc(OCCOCCSC(=N)N)cc1,5%,99% (active),46.4%,-3%,100% (active),47%,23%,99% (active),40.1%,13%,99% (active),99.2% (active),5%,99% (active),99.5% (active),24%,98% (active),97.6% (active)
Cc1nn(CCO)c(C)c1N=[N+]([O-])c1c(C)nn(CCO)c1C,12%,98% (active),88.8% (active),12%,98% (active),91.8% (active),24%,98% (active),89.3% (active),9%,95% (active),86% (active),20%,97% (active),90.6% (active),27%,98% (active),89.1% (active)
CC1=C(Cl)C[C@@H](/C(C)=C\Cl)O[C@@]1(O)C(Br)Br,31%,92% (active),91.8% (active),24%,94% (active),93.4% (active),40%,93% (active),93.5% (active),20%,90% (active),91.2% (active),40%,91% (active),92.3% (active),65%,92% (active),15.1%
O=[N+]([O-])c1ccc(Oc2ccccc2Cl)c([N+](=O)[O-])c1,13%,96% (active),4.1%,-25%,95% (active),38.1%,27%,97% (active),63.1%,3%,86% (active),17.9%,7%,97% (active),44.7%,29%,97% (active),72.7% (active)

# From PubChem BioAssay (NCI)
